Reference: PubChem BioAssay (NCATS)
Records with an inconclusive call do not appear. The source made the active and inactive calls. Unless noted, calls follow the shape of the dose curve; as a rule, active = well fitted curve in either direction with a large enough effect (not every such curve was filed as active); inconclusive = small, poorly fitted or top-dose-only effect, or another doubt; inactive = flat fitted curve, though single readings scatter.

What follows are molecules tested against Mitogen-activated protein kinase 10 (Mus musculus) (UniProt Q61831) (assay: JNK3 AlphaScreen Assay (AID 530;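 also: kinase came from lysate of stimulated human HepG2 cells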; also: potency is read from the fitted curve at half-maximal effect;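 as to activity change, negative = inhibition: signal reports phosphorylation of biotinylated GST-cJun 1-79 at Ser73 with 10 µM ATP; % is scaled to controls: 0 for no effect and ±100 for the full control effect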)). Details: JNK3 lysate, c-Jun phosphorylation; series mostly up to 25.6 µM; activity change, negative = inhibition: at the top concentration.
Outline: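 Biotinylated GST-cJun(1-79) served as substrate for JNK3 in HepG2 lysates stimulated with IL-1beta and TNF-alpha. ATP was 10 uM final, pH 7.6. Ser73 phosphorylation was quantified by AlphaScreen (680 nm excitation).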

Compound | activity change, negative = inhibition | Potency
NCC1CCC(C(=O)O)CC1 (configuration not stated) | -2.63% (inactive) | –
CN(C)c1ccccc1CN1CCCN(Cc2ccccc2N(C)C)C1c1ccncc1 | 5.91% [at 11.4 µM] (inactive) | –
CCCCC(C=O)NC(=O)C(CC(C)C)NC(=O)OCc1ccccc1 (configuration not stated) | -15.4% [at 57.1 µM] (inactive) | –
Cc1ccc(NC(=O)c2cccc(N(C)C)c2)cc1NC(=O)c1ccc(O)cc1 | -10.4% [at 57.1 µM] (inactive) | –
CC1C(=O)OC2C(O)C34C5CC(C(C)(C)C)C36C(OC(=O)C6O)OC4(C(=O)O5)C12O (configuration not stated) | -1.59% [at 57.1 µM] (inactive) | –
CCC(=C(CC)c1ccc(O)cc1)c1ccc(O)cc1 | 4.54% (inactive) | –
CCCCC[C@H](O)C=C[C@H]1[C@H](O)CC(=O)[C@H]1CCCCCCC(=O)O | 13.1% [at 57.1 µM] (inactive) | –
Clc1ccc(COC(Cn2ccnc2)c2ccc(Cl)cc2Cl)c(Cl)c1 (configuration not stated) | -4.27% (inactive) | –
O=c1cc(-c2ccc(O)c(O)c2)oc2cc(O)cc(O)c12 | – | 6.31 µM (active)
CN1CCN2c3ncccc3Cc3ccccc3C2C1 (configuration not stated) | 14% [at 57.1 µM] (inactive) | –
Cc1cc2nc3c(=O)[nH]c(=O)nc-3n(CC(O)C(O)C(O)CO)c2cc1C (configuration not stated) | – | inactive
NC(=O)c1nnn(Cc2cc(Cl)c(C(=O)c3ccc(Cl)cc3)c(Cl)c2)c1N | -2.42% [at 11.4 µM] (inactive) | –
NS(=O)(=O)c1cc(Cl)c(Cl)c(S(N)(=O)=O)c1 | 2.28% (inactive) | –
CN(C)CCN(Cc1ccc(Cl)cc1)c1ccccn1 | -1.11% (inactive) | –
C=C1c2cccc(O)c2C(O)=C2C(=O)[C@@]3(O)C(O)=C(C(N)=O)C(=O)[C@@H](N(C)C)[C@@H]3[C@@H](O)[C@H]12 | -7% (inactive) | –
O=S(=O)(O)c1ccc2cc(N=Nc3cc(S(=O)(=O)O)c4cccnc4c3O)ccc2c1 | -3.79% [at 11.4 µM] (inactive) | –
CN[C@H]1[C@@H](O[C@@H]2[C@H](O[C@@H]3[C@@H](O)[C@@H](O)[C@@H](N=C(N)N)[C@@H](O)[C@@H]3N=C(N)N)O[C@H](C)[C@@]2(O)C=O)O[C@@H](CO)[C@@H](O)[C@H]1O | 26.4% (inactive) | –

Each molecule was assayed against 3',5'-cyclic-AMP phosphodiesterase 4B (Homo sapiens) (UniProt Q07343) (assay: qHTS Assay for Inhibitors of PDE-IV (AID 607; active = well fitted activation curve with a large enough effect in the main read-out, with a control signal flat, not every such curve was filed as active; also: % of control where 0% means no effect)). Details: HEK293 ACTOne CNG channel cells, membrane potential fluorescence; series mostly up to 22.9 µM; activation (PDE inhibition): at the top concentration.
Outline: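 Cell-based read-out of cAMP via a modified cyclic nucleotide-gated channel and membrane potential dye (535/590 nm) in HEK293 cells expressing PDE4 endogenously. Compounds tested up to 22.9 uM final; 100 uM RO 20-1724 reference.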

Chain of 3',5'-cyclic-AMP phosphodiesterase 4B (Homo sapiens) (Q07343 whole entry, looked up): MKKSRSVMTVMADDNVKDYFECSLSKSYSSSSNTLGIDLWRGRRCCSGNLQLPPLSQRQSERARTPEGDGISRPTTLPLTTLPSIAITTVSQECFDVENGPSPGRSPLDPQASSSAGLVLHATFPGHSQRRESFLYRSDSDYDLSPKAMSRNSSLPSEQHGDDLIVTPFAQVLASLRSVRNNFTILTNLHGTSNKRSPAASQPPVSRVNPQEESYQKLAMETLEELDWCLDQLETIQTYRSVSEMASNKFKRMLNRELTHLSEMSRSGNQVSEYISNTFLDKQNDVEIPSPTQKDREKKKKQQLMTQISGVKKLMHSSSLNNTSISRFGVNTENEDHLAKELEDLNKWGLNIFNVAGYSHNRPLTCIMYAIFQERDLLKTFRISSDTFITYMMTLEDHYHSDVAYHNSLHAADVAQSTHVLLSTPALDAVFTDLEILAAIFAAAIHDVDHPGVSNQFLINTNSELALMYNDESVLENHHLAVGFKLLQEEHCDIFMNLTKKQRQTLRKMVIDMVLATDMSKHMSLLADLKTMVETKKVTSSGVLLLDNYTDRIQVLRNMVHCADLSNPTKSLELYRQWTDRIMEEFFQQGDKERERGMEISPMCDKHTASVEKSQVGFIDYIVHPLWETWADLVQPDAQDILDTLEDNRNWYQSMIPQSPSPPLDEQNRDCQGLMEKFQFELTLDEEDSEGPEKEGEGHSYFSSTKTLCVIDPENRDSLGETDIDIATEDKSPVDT

Compound | activation (PDE inhibition)
NCC1CCC(C(=O)O)CC1 (configuration not stated) | 2.09% (inactive)
CN(C)c1ccccc1CN1CCCN(Cc2ccccc2N(C)C)C1c1ccncc1 | 8.34% (inactive)
CCCCC(C=O)NC(=O)C(CC(C)C)NC(=O)OCc1ccccc1 (configuration not stated) | -23.1% (inactive)
Cc1ccc(NC(=O)c2cccc(N(C)C)c2)cc1NC(=O)c1ccc(O)cc1 | -16.1% (inactive)
CC1C(=O)OC2C(O)C34C5CC(C(C)(C)C)C36C(OC(=O)C6O)OC4(C(=O)O5)C12O (configuration not stated) | 4.58% (inactive)
COc1nccc(-c2c(-c3ccc(F)cc3)ncn2C2CCC(O)CC2)n1 (configuration not stated) | -22% (inactive)
CCC(=C(CC)c1ccc(O)cc1)c1ccc(O)cc1 | 4.77% (inactive)
O=c1cc(-c2ccc(O)c(O)c2)oc2cc(O)cc(O)c12 | 4.5% (inactive)
COc1ccc(CCN(C)CCCOc2ccc(S(=O)(=O)c3[nH]c4ccccc4c3C(C)C)cc2)cc1OC | -27.4% (inactive)
Cc1cc2nc3c(=O)[nH]c(=O)nc-3n(CC(O)C(O)C(O)CO)c2cc1C (configuration not stated) | -5.86% (inactive)
NC(=O)c1nnn(Cc2cc(Cl)c(C(=O)c3ccc(Cl)cc3)c(Cl)c2)c1N | -3.39% (inactive)
NS(=O)(=O)c1cc(Cl)c(Cl)c(S(N)(=O)=O)c1 | 2.14% (inactive)
C=C1c2cccc(O)c2C(O)=C2C(=O)[C@@]3(O)C(O)=C(C(N)=O)C(=O)[C@@H](N(C)C)[C@@H]3[C@@H](O)[C@H]12 | 1.28% (inactive)
O=S(=O)(O)c1ccc2cc(N=Nc3cc(S(=O)(=O)O)c4cccnc4c3O)ccc2c1 | -0.869% (inactive)
CN[C@H]1[C@@H](O[C@@H]2[C@H](O[C@@H]3[C@@H](O)[C@@H](O)[C@@H](N=C(N)N)[C@@H](O)[C@@H]3N=C(N)N)O[C@H](C)[C@@]2(O)C=O)O[C@@H](CO)[C@@H](O)[C@H]1O | 7.43% (inactive)
